High-throughput results deposited in PubChem BioAssay by National Center for Advancing Translational Sciences (NCATS).
A selection: hits, their analogues and other compounds. The true share with any hit is near 7.9%.
MCF10A rereplic: A quantitative high throughput screen for small molecules that induce DNA re-replication in MCF 10a normal breast cells; MCF 10A DNA re-replication, Hoechst nuclear intensity, 48 h; Potency, µM (top dose mostly 46.1 µM), without a hit: at the top dose activity, positive = re-replication, actives largely listed as activators; AID 624296, 2012; hit rate 2.9% among 350,000; further: % of control where 0% means no effect; nearly all actives have a fitted effect of over 50% in size
SW480 rereplic: A quantitative high throughput screen for small molecules that induce DNA re-replication in SW480 colon adenocarcinoma cells | SW480 DNA re-replication, Hoechst DNA content imaging, 48 h | Potency, µM (titrated, usually from 46.1 µM), without a hit: at the highest dose re-replication activation, most hits filed as activators | hit rate 1.8% among 340,000 | AID 624297, 2012; further: % of control where 0% means no effect; nearly all actives have a fitted effect of over 55% in size
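Image-based DNA-content assay: after two days of treatment, nuclei were labelled with the DNA dye Hoechst and imaged, and hits were compounds raising the count of nuclei showing high fluorescence intensity.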
KB-3-1 tox: qHTS assay for MDR1-selective chemotherapeutics: Primary screen using the parental adenocarcinoma cell KB-3-1; KB-3-1 viability, CellTiter-Glo ATP luminescence, 72 h; Potency, µM (titrated, usually from 46.1 µM), most hits filed as cytotoxic; hit rate 1.4% among 400,000; AID 1347075, 2019; further: on the % scale 0 is the no-effect control and ±100 the full control effect; nearly all actives have a fitted effect of over 60% in size
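Cytotoxicity measured as CellTiter-Glo luminescence after 72 h at 37 C. Compound titrations were pinned onto drug-naive KB-3-1 parental adenocarcinoma cells grown in DMEM with 10% FBS, and normalized data fitted to concentration-response curves.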
HT1080-NT tox: qHTS for induction of synthetic lethality in tumor cells producing 2HG: qHTS for the HT-1080-NT fibrosarcoma cell line; Potency, µM (highest dose often 46.1 µM), inactives show at the top dose activity, negative = less viability, hits mostly cytotoxic; HT-1080-NT fibrosarcoma viability, CellTiter-Glo ATP luminescence, 48 h; hit rate 1.6% among 360,000;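 further: NT is the 2HG producing partner of a matched IDH1 knockdown line; 0% = DMSO-treated cells and -100% = media-only wells without cells; nearly all actives have a fitted effect of over 55% in size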
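HT-1080-NT fibrosarcoma cells (2HG-overproducing), 750 cells/well in RPMI with 5% FBS, dosed after 2 h and incubated 48 h at 37C. CellTiter-Glo luminescence normalized to DMSO and no-cell wells; concentration-response curves fitted and classed.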
KB-V1 cytotox: qHTS assay for MDR1-selective chemotherapeutics: Primary screen using the drug-selected MDR subline cells KB-V1. KB-V1 MDR cells viability, CellTiter-Glo, 72 h. Potency, µM (series often up to 46.1 µM), actives largely listed as cytotoxic. hit rate 3.4% among 400,000; further: on the % scale 0 is the no-effect control and ±100 the full control effect; nearly all actives have a fitted effect of over 60% in size
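Drug-selected KB-V1 cells, grown in DMEM lacking phenol red with 10% FBS, receive compound titrations; after three days at 37 degrees C, surviving cell ATP is quantified by CellTiter-Glo luminescence and responses normalized and curve-fitted.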
HT1080 IDH1KD tx: qHTS for induction of synthetic lethality in tumor cells producing 2HG: qHTS for the HT-1080-IDH1KD cell line; HT-1080 IDH1 knockdown viability, ATP luminescence, 48 h; Potency, µM (doses to about 46.1 µM), for inactives: top-dose activity, negative = toxicity, usual class: cytotoxic; hit rate 2% among 360,000; AID 686971, 2013;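 further: 0% = DMSO wells and -100% = cell-free medium wells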
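HT-1080-IDH1KD cells (IDH1 knocked down), 750/well in RPMI with 5% FBS, treated with compound 48 h at 37 degrees C. Viability by CellTiter-Glo luminescence, normalised to DMSO and no-cell wells; concentration-response curves classed.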
Starred values were filed as active, the others as inactive; [ ] = another dose, or the depositor's remark. The call rests on the fitted dose curve; in most records, active means well fitted curve in the direction sought with a large enough effect; inconclusive means small, poorly fitted or top-dose-only effect, or another doubt; inactive means no such curve, though single readings can be large; an effect the other way counts as inactive or inconclusive. Potency means the concentration at half of the fitted maximal effect.

Screening Cc1cccn2c(=O)c3cc(C(=O)NC4CCCCC4C)n(C)c3nc12 (stereo unspecified) returned MCF10A rereplic 15µM*, SW480 rereplic 21µM*, KB-3-1 tox inactive, HT1080-NT tox 0%, KB-V1 cytotox inactive and HT1080 IDH1KD tx 1%.
Screening CCn1c(SCC(=O)Nc2nnc(C)s2)nnc1C(C)NC(=O)c1ccccc1F (stereo unspecified) returned MCF10A rereplic -1%, SW480 rereplic -7%, KB-3-1 tox inactive, HT1080-NT tox 12%, KB-V1 cytotox inactive and HT1080 IDH1KD tx 10%.
COc1ccc(O)c(C(=O)/C=C/c2cc3ccccc3o2)c1 was read as MCF10A rereplic 2.6µM*, SW480 rereplic inconclusive, KB-3-1 tox inactive, HT1080-NT tox 1%, KB-V1 cytotox inactive and HT1080 IDH1KD tx 6%.
N#CC1=C(N)NC(SCc2ccc(F)cc2)=C(C#N)C12CCCCC2 was read as MCF10A rereplic 8.2µM*, SW480 rereplic inconclusive, KB-3-1 tox 23µM*, HT1080-NT tox 21µM*, KB-V1 cytotox inconclusive and HT1080 IDH1KD tx 23µM*.
For CCCc1nnc2c(N(C)S(=O)(=O)c3ccccc3)nc3ccccc3n12 the results were MCF10A rereplic 13%, SW480 rereplic -5%, KB-3-1 tox inactive, HT1080-NT tox 0%, KB-V1 cytotox inactive and HT1080 IDH1KD tx 1%.
Cc1ccc(-n2c(O)c(/C=N/NC(=O)C3COc4ccccc4O3)c3ccccc3c2=O)cc1 (stereo unspecified) was read as MCF10A rereplic inconclusive, SW480 rereplic inconclusive, KB-3-1 tox inconclusive, HT1080-NT tox -9%, KB-V1 cytotox inconclusive and HT1080 IDH1KD tx -14%.
For FC(F)(F)c1nc2ccccc2n2c(-c3c(Cl)cccc3Cl)nnc12 the results were MCF10A rereplic 17%, SW480 rereplic 3%, KB-3-1 tox inconclusive, HT1080-NT tox -9%, KB-V1 cytotox inactive and HT1080 IDH1KD tx -5%.
`O=C1c2ccccc2C(=O)c2[nH]cnc21` gave MCF10A rereplic -2%, SW480 rereplic 3%, KB-3-1 tox inactive, HT1080-NT tox inconclusive, KB-V1 cytotox inactive and HT1080 IDH1KD tx -26%.
For Cc1ccc(NC(=O)c2oc3ccc(S(=O)(=O)N4CCOCC4)cc3c2C)c(C)c1 the results were MCF10A rereplic 16%, SW480 rereplic -13%, KB-3-1 tox inactive, HT1080-NT tox -1%, KB-V1 cytotox inactive and HT1080 IDH1KD tx -9%.
`COc1cc2c3nnc(-c4ccccc4)c-3cn(Cc3ccc(F)cc3)c2cc1OC` gave MCF10A rereplic inconclusive, SW480 rereplic 18µM*, KB-3-1 tox inactive, HT1080-NT tox 18µM*, KB-V1 cytotox inactive and HT1080 IDH1KD tx 21µM*.
For C=CCOC(=O)C1=C[C@@H](c2cn(C(C)=O)c3ccccc23)C[C@@H](OCc2ccc(CO)cc2)O1 the results were MCF10A rereplic 23µM*, SW480 rereplic -29%, KB-3-1 tox inactive, HT1080-NT tox -4%, KB-V1 cytotox inactive and HT1080 IDH1KD tx -14%.
`C=C1[C@@H](CCO)N(S(=O)(=O)C(C)(C)C)C[C@@H]1C` gave MCF10A rereplic 7%, SW480 rereplic -1%, KB-3-1 tox inactive, HT1080-NT tox 7%, KB-V1 cytotox inactive and HT1080 IDH1KD tx 7%.
`COc1ccc(CC(=O)Nc2ccc(S(=O)(=O)NC(C)C)cc2)cc1` gave MCF10A rereplic 0%, SW480 rereplic -8%, KB-3-1 tox inactive, HT1080-NT tox -4%, KB-V1 cytotox 16µM* and HT1080 IDH1KD tx -19%.
Screening COc1ccc(OC)c(Nc2c3c(nc4ccccc24)CCC3)c1 returned MCF10A rereplic 3.3µM*, SW480 rereplic 4.1µM*, KB-3-1 tox 1µM*, HT1080-NT tox 0.65µM*, KB-V1 cytotox 3.7µM* and HT1080 IDH1KD tx 0.58µM*.
`O=C1/C(=C/c2ccccc2O)SC(=S)N1Cc1cccnc1` gave MCF10A rereplic 6.5µM*, SW480 rereplic inconclusive, KB-3-1 tox 3.3µM*, HT1080-NT tox 7%, KB-V1 cytotox inconclusive and HT1080 IDH1KD tx 3%.
CCOC(=O)c1c(NC(=O)COc2ccc(C(C)(C)C)cc2)sc2c1CCCC2 was read as KB-3-1 tox inactive and KB-V1 cytotox inactive.
Screening CCOC(=O)c1c(N)n(-c2ccc(N)cc2)c2nc3ccccc3nc12 returned MCF10A rereplic -7%, SW480 rereplic -325%, KB-3-1 tox inactive, HT1080-NT tox 0%, KB-V1 cytotox inactive and HT1080 IDH1KD tx -3%.
For Cc1sc2ncnc(N3CCN(S(=O)(=O)c4ccccc4)CC3)c2c1C the results were MCF10A rereplic 12%, SW480 rereplic -7%, KB-3-1 tox inactive, HT1080-NT tox 7%, KB-V1 cytotox 7.3µM* and HT1080 IDH1KD tx 7%.
`COc1ccc(C2N(C(=O)c3ccccc3)CCN2C(=O)c2ccccc2)cc1` gave MCF10A rereplic 7%, SW480 rereplic -3%, KB-3-1 tox inactive, HT1080-NT tox 7%, KB-V1 cytotox inactive and HT1080 IDH1KD tx 10%.
CCN(CC)c1ccc(NS(=O)(=O)c2ccc(-c3cnc(C4CC4)o3)cc2)c(C)c1 was read as KB-3-1 tox inactive and KB-V1 cytotox inactive.
`C[C@H](CO)N1C[C@H](C)[C@@H](CN(C)CC2CC2)Oc2c(NC(=O)C3CC3)cccc2C1=O` gave MCF10A rereplic -23%, SW480 rereplic inconclusive, KB-3-1 tox inactive, HT1080-NT tox 1%, KB-V1 cytotox inactive and HT1080 IDH1KD tx 1%.
COc1ccc(NC(=O)C2CC(c3ccc(OC)c(OC)c3)=NO2)cc1OC (stereo unspecified) was read as MCF10A rereplic 13%, SW480 rereplic -2%, KB-3-1 tox inactive, HT1080-NT tox 4%, KB-V1 cytotox inactive and HT1080 IDH1KD tx 3%.
For Nc1ncn([C@H]2C[C@H](O)[C@@H](CO)O2)c(=O)n1 the results were MCF10A rereplic -2%, SW480 rereplic 0.23µM*, KB-3-1 tox inactive, HT1080-NT tox 1%, KB-V1 cytotox inactive and HT1080 IDH1KD tx 5%.
`NC(Cc1ccc(C(F)(F)F)cc1)c1csc(Nc2ccc(C(=O)c3ccccc3)cc2)n1` (stereo unspecified) gave KB-3-1 tox inconclusive, HT1080-NT tox inconclusive, KB-V1 cytotox 23µM* and HT1080 IDH1KD tx inconclusive.
For CCOC(=O)Cn1c(S(=O)(=O)Cc2ccccc2)nc2ccccc21 the results were MCF10A rereplic 2%, SW480 rereplic 23%, KB-3-1 tox inactive, HT1080-NT tox 6%, KB-V1 cytotox inactive and HT1080 IDH1KD tx 2%.
